# Results taken from the supplement of paper PMC7156485.
# ± gives the standard deviation of the averaged measurements.
# System: HCC1569
# Experiment: cell number relative to DMSO (% of DMSO); higher = more cells (less growth inhibition / toxicity)
# Settings: concentration: 10 µM; 24 h
# Summary of the method: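 Treatment: HCC1569 and TDF cells, 800 per well in 384-well plates with RPMI and 10% FBS, were given compounds at 10 µM for 24 h at 37 °C, in triplicate. Readout: after 3.7% formaldehyde fixation, cells were stained with a rabbit anti-H1.0 antibody, an AlexaFluor 647 secondary and DAPI. Reported values are H1.0 nuclear intensity or cell number as percent of the plate control, taken as the median of replicates, with positional smoothing for HCC1569.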
# 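Also: TDF denotes transformed human dermal fibroblasts of mesenchymal origin.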
row,Compound,cell number
1,O=C1NC(=O)C(=Cc2ccc3nccnc3c2)S1 [PI 3-Kg Inhibitor],103
2,CC(=O)c1ccc2c(c1)[C@H](NC(=O)c1ccc(F)c(Cl)c1)[C@H](O)C(C)(C)O2,97.4
3,Br.CN1C2CCC1CC(OC(=O)C(O)c1ccccc1)C2 (stereo not given),102
4,COc1ccccc1N1CCN(CCCNc2cc(=O)n(C)c(=O)n2C)CC1.Cl [Urapidil hydrochloride],101
5,COC(C)(C)CCCC(C)CC=CC(C)=CC(=O)O (stereo not given) [Methoprene acid],104
6,CS(=O)(=O)O.Cc1c(O)cccc1C(=O)NC(CSc1ccccc1)C(O)CN1CC2CCCCC2CC1C(=O)NC(C)(C)C (stereo not given) [Nelfinavir mesylate],102
7,CN(C)CCCOc1nn(Cc2ccccc2)c2ccccc12 [Benzydamine],100
8,CC(N=C(NC#N)Nc1ccncc1)C(C)(C)C (stereo not given) [Pinacidil],103 ± 2.5
9,COc1cc(-c2oc3cc(O)cc(O)c3c(=O)c2O)ccc1O [Isorhamnetine],97.1
10,CCNC(=O)N1CCN(CCCC(c2ccc(F)cc2)c2ccc(F)cc2)CC1.Cl [Amperozide hydrochloride],94.2
11,C=C(C)C1CCC2(C(=O)O)CCC3(C)C(CCC4C5(C)CCC(O)C(C)(C)C5CCC43C)C12 (stereo not given) [Betulinic acid],101
12,CCCCCCCCCC(=O)NC(CN1CCOCC1)C(O)c1ccccc1.Cl (racemic),94
13,"CCCCCCCCCCCC=CCC=CCCCC(=O)O [5(Z), 8(Z)-Eicosadienoic acid]",101
14,"NC(C(=O)O)C1CC1C(=O)O [(2S,1'S,2'S)-2-(carboxycyclopropyl)glycine]",105
15,Cc1ccc(Nc2nccc(N(C)c3ccc4c(C)n(C)nc4c3)n2)cc1S(N)(=O)=O [Pazopanib],74.3
16,O=c1[nH]c(=O)n(C2CC(O)C(CO)O2)cc1I (stereo not given) [Idoxuridine],103
17,"COc1cc(C=Cc2ccccc2)oc(=O)c1 [5,6-Dehydrokawain]",104
18,CN(C)CCC(c1ccc(Cl)cc1)c1ccccn1 (stereo not given) [Chlorpheniramine],100
19,Cl.NCCc1ccc(O)c(O)c1 [Dopamine hydrochloride],106
20,CS(=O)(=O)O.Cc1ccc(N(CC2=NCCN2)c2cccc(O)c2)cc1 [Phentolamine mesylate],99

row,Compound,cell number
1,COc1cc(Br)c(Nc2nc(-c3c(C)nc4ncccn34)cs2)c(Br)c1,61.1
2,COC(=O)C1C2CC3c4[nH]c5cc(OC)ccc5c4CCN3CC2CC(OC(=O)c2cc(OC)c(OC)c(OC)c2)C1OC (stereo not given) [Reserpine],99.2
3,"O=c1[nH]ccc2c(O)cccc12 [1,5-Isoquinolinediol]",100
4,"C[N+](C)(C)CCO.[Cl-] [2-hydroxy-N,N,N-trimethylethanaminium chloride]",101
5,CCC(CCC(C)C1CCC2C3CC=C4CC(O)CCC4(C)C3CCC12C)C(C)C (stereo not given),99.8
6,CCCCCCCCC(O)C=CC=CC=CC(O)CCCC(=O)O (stereo not given) [Leukotriene B3],101
7,COC(=O)C(N)Cc1ccc(Cl)cc1.Cl (racemic) [DL-p-Chlorophenylalanine methyl ester hydrochloride],97.3
8,O=[N+]([O-])c1cccc2c(Br)[nH]nc12 [3-Bromo-7-nitroindazole],116
9,CCOC(=O)CN1C(=O)c2ccc3c4c(ccc(c24)C1=O)C(=O)N(CC(=O)OCC)C3=O,104
10,CCCCCC=CCC(O)C=CC=CCCC(=O)O [Tetranor-12(R)-HETE],104
11,COc1cc2nc(N(C)CCCNC(=O)C3CCCO3)nc(N)c2cc1OC (stereo not given) [Alfuzosin],99.7
12,Cl.NC(N)=NC(N)=Nc1cccc(Cl)c1 [1-(m-Chlorophenyl)-biguanide hydrochloride],102
13,COc1ccc2c(c1)c(CC(=O)OCC(=O)O)c(C)n2C(=O)c1ccc(Cl)cc1 [Acemetacin],96.5
14,O=C(O)CCc1nc(-c2ccccc2)c(-c2ccccc2)o1 [Oxaprozin],104
15,O=c1cc(-c2ccc(O)cc2)oc2cc(O)cc(O)c12 [Apigenin],93.5 ± 3
16,OCCn1cc(-c2cnc3nnn(Cc4ccc5ncccc5c4)c3n2)cn1,99.6
17,CC1(COc2ccc(CC3SC(=O)NC3=O)cc2)CCCCC1 (stereo not given) [Ciglitizone],102
18,COc1cc2ncnc(Nc3cccc(Cl)c3)c2cc1OC [Tyrphostin AG 1478],92.8
19,NC(=O)Nc1sc(-c2ccc(F)cc2)cc1C(N)=O [IKK-2 Inhibitor IV],80.1
20,Cl.O.O=C(O)CN(CCN(CC(=O)O)Cc1ccccc1O)Cc1ccccc1O,105
